Test results from PubChem BioAssay AID588473 (Sanford-Burnham Center for Chemical Genomics, 2011).
The whole screen tested about 350,000 compounds, of which about 1,600 (0.46%) were called active. The list comes from a sample in which actives are over-represented; it also holds similar structures and randomly drawn compounds. Values without a mark were called inactive.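 The calls were made as follows: active = activation of at least 50%, plus an integration ratio under a set limit after plate pattern correction; inactive = the rest.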

system: CRF-binding protein / CRF receptor 2 complex (human); experiment: activators of CRF-R2 with CRF-BP – cell-based, HEK293, calcium dye fluorescence, uHTS, primary screen (AID 588473); conditions: calcium dye fluorescence (FLIPR), at 13.2 µM, stronger effect = higher value, percent of saturating CRF peptide response;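 also: plate controls were neutral control wells without compound for no effect and CRF at EC100 for full effect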

SMILES | activation
O=S(=O)(Nc1ccccc1N1CCOCC1)c1ccc(Cl)s1 | 0.68%
CCOC(=O)Cc1c(C)nc2c(C#N)c(C)nn2c1C | -2.38%
C=C(C)Cn1c(C)cc(C)c(S(=O)(=O)c2ccccc2C)c1=O | -0.15%
CN1CCC(=O)N([C@H](CO)Cc2ccccc2)CC1 | 0.86%
CCN1/C(=C/c2ccc3ccc(C)cc3[n+]2CC)Sc2ccccc21 | 143% (active)
CCN(CC)S(=O)(=O)c1ccc(OC)c(NC(=O)CCc2c(C)noc2C)c1 | -0.44%
COC(=O)c1c(CCl)noc1C(=O)NC(C)C | 0.17%
Cc1cc(NS(=O)(=O)c2ccc(NC(=O)c3cccc(OC(F)F)c3)cc2)nc(C)n1 | 73.2% (active)
CCN(Cc1nc2ccccc2c(=O)[nH]1)Cc1cc(=O)oc2cc(C)c(C)cc12 | -0.08%
COc1ccc(-n2c(-c3ccc(Cl)cc3)n[nH]c2=S)c(OC)c1 | -2.26%
COc1ccc([N+](=O)[O-])cc1NC(=O)CC1SC(=Nc2cccc(C)c2C)N(/N=C(\C)c2ccc(C)cc2)C1=O (stereo unspecified) | -0.05%
O=C1NC(Nc2nc3ccccc3s2)(C(F)(F)F)C(=O)N1C1CCCCC1 (stereo unspecified) | -0.92%
CCOC(=O)CC1C(=O)NCCN1c1nc2c(C)cccn2c(=O)c1/C=C1\SC(=S)N(C(C)CC)C1=O (stereo unspecified) | 177% (active)
N#C/C(=C\c1ccc(N2CCOCC2)o1)C(=O)N1CCOCC1 | 57.8% (active)
CCN(CC)S(=O)(=O)c1ccc(Cl)c(C(=O)NC(C)C(c2cccs2)N2CCCC2)c1 (stereo unspecified) | 0.2%
COc1ccc(-c2c(-c3cc(OC)cc(OC)c3)n(C)c3ccc(-c4ccn[nH]4)cc23)cc1 | 2.7%
CC(C)CC(=O)NC(=S)NNC(=O)c1cccc([N+](=O)[O-])c1 | 55% (active)
Brc1ccc(C2=CC(c3ccco3)n3ncnc3N2)cc1 (stereo unspecified) | 274% (active)
CC(=O)NC(CC(=O)Nc1nccs1)c1ccccc1 (stereo unspecified) | 2.22%
Nc1cc(C(=O)N2CCN(c3ccccc3Cl)CC2)ccc1N1CC2CC(C1)c1cccc(=O)n1C2 (stereo unspecified) | 0.29%
C=CCn1c(=O)c2ccccc2n2c(SCC(=O)N3CCCc4ccccc43)nnc12 | 75.3% (active)
CCN=c1sc(C(=O)Nc2ccccc2)c(C)n1CC | -2.99%
CC(=O)Nc1ccc(OC(=O)COc2ccc(Br)cc2)cc1 | 0.61%
COCCN(C(=O)CCC(=O)Nc1nccs1)C(C(=O)NC(C)(C)C)c1ccc(Cl)cc1 (stereo unspecified) | 0.68%
CC(C)(C)OC(=O)NCCCCCC(=O)N/N=C/c1coc2ccccc2c1=O | -5.17%
Cc1ccc(N2C(=O)CC(Nc3cccc4ccccc34)C2=O)cc1 (stereo unspecified) | 0.15%

SMILES | activation
Cc1cc(=O)n2nc(N3CCCC(C(=O)NCc4ccc(Cl)cc4)C3)sc2n1 (stereo unspecified) | -0.87%
COC(=O)Cc1cc(=O)oc2c(C)c(O)ccc12 | 2.46%
O=S(=O)(N/N=C\c1cccn1-c1ccccc1)c1ccc2ccccc2c1 | -1.5%
CCNc1nc(Oc2ccc(C(=O)OC)cc2)nc(N2CCOCC2)n1 | 1.34%
COCCCNC(=O)C1CC(=O)N(CCc2ccccc2)C1 (stereo unspecified) | -1.35%
COc1cc(CCC(=O)OCC(=O)Nc2cccc(S(N)(=O)=O)c2)cc(OC)c1OC | 1.86%
COC(=O)c1cc(C(=O)OCC(=O)Nc2cc(C)on2)cc([N+](=O)[O-])c1 | -3.69%
Cc1cc(NS(=O)(=O)c2ccc(NC(=O)C(C)Oc3cccc(C)c3C)cc2)nc(C)n1 (stereo unspecified) | -1.14%
CCOC(=O)CSC1=N/C(=C/c2ccc(-n3cncn3)cc2)C(=O)N1C(C)=O | 1.8%
COc1ccccc1CNC(=O)c1cc(=O)c2ccccc2o1 | -1.3%
COc1ccc(CCNC(=O)CN(c2ccccc2)S(=O)(=O)c2ccccc2)cc1 | -0.58%
Cc1ccccc1NC(=S)NC(=O)Cc1ccc(Cl)cc1 | 46%
C[C@@H]1NS(=O)(=O)c2cc(Cl)ccc2O[C@@H]1c1ccccc1 | -1.15%
Cc1ccc(C(CC(=O)O)NC(=O)c2ccc(S(=O)(=O)N3CCCC3)cc2)cc1 (stereo unspecified) | 0.98%
COc1cc(OC)cc(C(=O)NCC(=O)OCC(=O)NC(C)CCc2ccccc2)c1 (stereo unspecified) | -1.06%
CCc1nnc(NC(=O)CSc2nc(SC)ns2)s1 | 113% (active)
CCOC(=O)c1nnn2c3ccccc3c(=O)n(C)c12 | 0.18%
O=C1/C(=C/c2ccc(F)cc2)SC(=S)N1NS(=O)(=O)c1ccccc1 | -2.42%
C=CCO/N=C/C1=C(O)C(C(=O)OC)C(C)(C)CC1=O (stereo unspecified) | 3.2%
Cc1cccc(N(C)C(=O)CN2C(=O)COc3ccc(S(=O)(=O)N4CCCCCC4)cc32)c1 | 21.6%
Cc1ccc(-c2nn(-c3ccccc3)cc2/C=C2\SC(=S)N(CCCCCC(=O)O)C2=O)o1 | 60.7% (active)
Cc1csc(=O)n1CC(=O)OCC(=O)N(CC(C)C)c1c(N)n(Cc2ccccc2)c(=O)[nH]c1=O | -0.29%
COc1ccc(C(=O)NC(=S)NC2CCCCC2)cc1 | 1.07%
CCCN1C2CCCC1CC(NC(=O)NC13CC4CC(CC(C4)C1)C3)C2 (stereo unspecified) | 0.55%
CCOc1ccc(C(=O)NC2CCN(C(=O)Nc3ccccc3OC)CC2)cc1 | 1.14%
